MARV entry inh – blocks Marburg virus binding to or entry into cells | Marburg virus pseudotyped entry inhibition, cell reporter | Potency, µM (doses to about 37.8 µM), for inactives: top-dose activity change, negative = inhibition, usual class: inhibitors | actives 1.8% (n = 300,000); calls by dose curve; tested in HEK293 cells; also: potency is read from the fitted curve at half-maximal effect; % is scaled to controls: 0 for no effect and ±100 for the full control effect
HCMV inh – blocks human cytomegalovirus replication. HFF cells, HCMV-luciferase reporter, 72 h; stronger effect = lower value. activity change, negative = inhibition, % at 57.5 µM. actives 4.5% (n = 410,000); in the data active = activity change below about -60%; inconclusive = no clear call, values can overlap the other calls; inactive = above about -39%; also: % is scaled to controls: 0 for no effect and ±100 for the full control effect
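Cell-based, HFFs, 1000 cells/well, 16 h 37C; cpds in DMSO + HCMV-luc, MOI 1 PFU/cell; 72 h 37C; OneGlo luminescence after 5 min RT; norm. to buffer vs Salinomycin 10uM.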
HCV inhibitor – HCV inhibition. Huh7.5.1 HCVcc-Cre infection, luciferase reporter, 44 h. Potency, µM (titrated, usually from 41.8 µM), for the others: top-dose activity change, negative = inhibition, actives largely listed as inhibitors. actives 3.4% (n = 340,000). AID 651820; active = well fitted inhibition curve with a large enough effect; inconclusive = small, poorly fitted or top-dose-only effect, or another doubt; inactive = no such curve, though single readings can be large or run the other way; also: potency is read from the fitted curve at half-maximal effect; % is scaled to controls: 0 for no effect and ±100 for the full control effect
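HCVcc-Cre virus at an moi near 0.5 was added right after compound to cells cultured 4 h from seeding (1,000 cells/well). Luciferase activity was determined 44 h later, 15 min after substrate addition at RT.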
FMDV inh – blocks foot and mouth disease virus; Potency, µM (top dose mostly 57.9 µM), without a hit: at the top dose activity change, negative = inhibition, usual class: inhibitors; FMDV antiviral cell-based qHTS; actives 1.2% (n = 410,000); calls by dose curve; tested in HEK293T cells; also: read-out not given here; potency is read from the fitted curve at half-maximal effect; % is scaled to controls: 0 for no effect and ±100 for the full control effect; nearly all actives have a fitted effect of over 45% in size
LASV entry inh – Lassa virus entry inhibition; Lassa virus pseudotype entry inhibition, cell reporter; Potency, µM (top dose mostly 37.9 µM), inactives show at the highest dose activity change, negative = inhibition, most hits filed as inhibitors; actives 1.2% (n = 300,000); calls by dose curve; tested in HEK293 cells; also: potency is read from the fitted curve at half-maximal effect; % is scaled to controls: 0 for no effect and ±100 for the full control effect; nearly all actives have a fitted effect of over 50% in size
SARS PLpro yeast – SARS-CoV PLP inhibition in yeast. S. cerevisiae expressing SARS-CoV PLpro, growth rescue. Potency, µM (doses to about 32.9 µM), inactives show at the top dose activity, positive = growth rescue, hits mostly activators. actives 0.19% (n = 330,000). AID 485353; calls by dose curve; also: potency is read from the fitted curve at half-maximal effect; 0% is about no effect; nearly all actives have a fitted effect of over 55% in size
* marks the source's active call; other numbers are inactive results; ? = inconclusive; / = no result shown; [ ] = remark or other dose. Only some compounds are listed: those with a hit (about 8% of all), similar ones and a draw of the others.

SMILES | MARV entry inh | HCMV inh | HCV inhibitor | FMDV inh | LASV entry inh | SARS PLpro yeast
CC(C)(C)c1ccc(C(=O)NCC(=O)OCc2cc(=O)n3nc(C4CC4)sc3n2)cc1 | / | 2 | / | 0% | -5%[46.1 µM] | /
CC(C(=O)O)c1ccc2c(c1)CC(=O)c1ccccc1S2 (stereo not drawn) | / | 3 | / | / | / | /
COc1cc2c(cc1OC)C1C(=O)c3ccc4c(c3OC1CO2)CC(C(C)C)O4 (stereo not drawn) | 3.5µM* | -96* | ? | ? | ? | /
O=C1c2ccccc2NC(c2ccc(Cl)cc2Cl)N1O (stereo not drawn) | -22% | -2 | -7% | -8% | 2% | 14µM*
CC(=O)c1c(C)[nH]c(C(=O)OCC(=O)c2ccc3c(c2)NC(=O)CO3)c1C | / | 0 | -29% | -18% | / | -3%
c1ccc(-c2csc3ncn4nnnc4c23)cc1 | 22% | -100* | 9% | 27% | 4% | -3%
O=C(Cn1cnc2c(oc3nc4c(cc32)CCCC4)c1=O)Nc1cccc(Cl)c1 | 5%[46.1 µM] | 34 | 25µM* | 11% | 2% | 1%
CC(=O)N1c2ccc(S(=O)(=O)NCC3CCC(C(=O)Nc4cccc(C)n4)CC3)cc2CC1C (stereo not drawn) | ? | -71* | ? | 22µM* | ? | 13%
COc1cc(NC(=O)c2cnc(NCc3ccccc3)nc2C)cc(OC)c1OC | ? | -33 | 3.5µM* | 0% | -26%[46.1 µM] | -1%
CC(C)Cn1c(N)c(C(=O)COC(=O)c2cnc(Cl)c(Cl)c2)c(=O)n(C)c1=O | / | 13 | 16µM* | -34% | / | -1%
COC(=O)c1ccc(Nc2cc(C)nc3ccc(C)cc23)cc1 | 13µM* | 3 | 10µM* | 0% | ? | -3%
Cc1cc(C)c2c(CC(=O)Nc3nnc(CC(C)C)s3)coc2c1 | 14%[46.1 µM] | 7 | / | -18% | 19%[46.1 µM] | /
CCOC(=O)N1CCC(NCCNC(=O)c2cccs2)CC1 | 0% | -16 | 27% | -20% | -23% | 8%
O=C1/C(=C\c2ccccc2)C[C@@]2(O)[C@H]3Cc4ccc(O)c5c4[C@@]2(CCN3CC2CC2)[C@H]1O5 | / | / | / | 10µM* | / | /
CC(=O)NCCNc1nc2cc(-c3cccc(Cl)c3)sc2c(=O)n1C | / | -14 | / | -25% | / | /
CN(C)S(=O)(=O)c1ccc2c(c1)C(=O)c1cc(S(=O)(=O)N(C)C)ccc1CC2 | / | -25 | / | 5% | / | 0%
Fc1ccc(NC(=S)Nc2cccc3ccccc23)cc1 | / | 6 | -24% | 0% | / | -5%
COc1cccc(-c2csc(NC(=O)Nc3ccccc3)n2)c1 | / | ? | 11µM* | 25µM* | / | -4%
Cc1ccc2nc(-c3ccc(NC(=O)CN4CCN(c5ccccn5)CC4)cc3)sc2c1 | ? | 10 | -53% | 15% | -19% | -1%
CC(C)(C)c1ccc(OCCOc2ccc(C(C)(C)C)cc2NC=O)c(NC=O)c1 | / | ? | 10µM* | ? | / | -1%
O=C1[C@@H]2[C@@H]3C[C@@H]([C@H]4ON=C(c5ccc(OCc6ccccc6)cc5)[C@@H]34)[C@@H]2C(=O)N1c1ccc2c(c1)OCO2 | 4.5µM* | 13 | -21% | -9% | -15% | 21%
O=C(CN1CCN(c2ccccc2F)CC1)Nc1cccnc1Cl | -10%[46.1 µM] | -36 | -14% | -8% | -4% | 0%
CC(C)(C)C(=O)Oc1ccc2cc(-c3ccc4ccccc4n3)c(=O)oc2c1 | 16% | -3 | 7% | 7% | 17% | 23%
CCc1nc2ccccc2c(C(=O)Oc2cccc3cccnc23)c1C | 6% | 27 | 2.2µM* | -12% | 1% | 9%
COCCCNC(=O)c1sc2ncn(CC(=O)Nc3ccc(C)c(Cl)c3)c(=O)c2c1C | -6%[46.1 µM] | -18 | ? | -13% | -20%[46.1 µM] | 0%
CN(C)c1ccc(CC(=O)N2CCCC(c3cc(C(=O)Nc4ccc(C(C)(C)C)cc4)no3)C2)cc1 (stereo not drawn) | / | -75* | / | 18µM* | / | /
COC(=O)N[C@@H](CCc1ccccc1)[C@]1(C(C)=O)CCCC1=O | 12%[14.2 µM] | / | / | / | / | /
COc1ccc(N(C(=O)Cn2nnc3ccccc32)C2(C(=O)NC3CCCC3)CCCCC2)cc1 | ? | ? | 5.6µM* | / | -8% | -3%
Cc1csc(NC(=O)c2cc3c(s2)CCC3)n1 | 13µM* | 47 | 7% | -41% | ? | 3%

From PubChem
